# Data as given in PubChem BioAssay.
# “And” between values parts separate entries of the source, which are not always exact repeats. Identical values can stand only once. For some assays here: Results with a measured potency or affinity are listed apart. The source made the active and inactive calls.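 How the source made its calls, unless noted: active means normalized viability below 100% at a tested concentration; inactive means the rest.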
# Legend:
# [1] = modulation of C. elegans fzo-1 (AID 1259413; call rule not given here;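 further: fzo-1 mutant C. elegans worms in liquid wells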); conditions: C. elegans fzo-1 modulator screen, mean read-out; stronger effect = higher value
# F380Y = test: BK channel mutant inhibitors and activators – cell-based, U2OS BacMam, thallium flux, beta subunits, selectivity assay, profiling panel (AID 1259406;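 active means thallium flux through the channel raised or lowered by more than 3 SD from vehicle-only wells, actives on both sides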;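 further: initial slope of Thallos dye fluorescence rise after thallium is added; log ratio against the mean of 0.3% DMSO vehicle wells on the same plate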); conditions: U2OS BacMam BK variants, at 30 µM
# F380Y/beta2Delta = test: as above; conditions: U2OS BacMam BK variants, at 30 µM
# R275C = test: as above; conditions: U2OS BacMam BK variants, at 30 µM
# R275C/beta1 = test: as above; conditions: U2OS BacMam BK variants, at 30 µM
# R275C/beta2Delta = test: as above; conditions: U2OS BacMam BK variants, at 30 µM
# [2] = blockers of polyQ-driven CASP3 activation – cell-based (AID 1583); conditions: polyglutamine-induced caspase-3 activation, cell assay; stronger effect = higher value;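 tested at 10 µM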
# [3] = restoration of touch response, mutant HTT neurons – whole organism, C. elegans mechanosensory neurons, N-terminal huntingtin (AID 1599); conditions: C. elegans polyQ-huntingtin mechanosensory neurons, stronger effect = higher value
# [4] = glutamate transport activators, MN-1 cells, MN-1 cell line (AID 1612); conditions: MN-1 motor neuron cells, stronger effect = higher value;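 further: tested at 1 µM final; 0% = mean of DMSO vehicle wells on each plate; positive means more glutamate uptake than control and negative means less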
# [5] = GFP-Q80 aggregate reduction, neuronal-like cells, cell-based, NGF-treated PC12, GFPQ80 (AID 1614); conditions: PC12 NGF-treated GFP-polyQ80 inclusion reduction;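 further: lower means fewer inclusions and 0 means no inclusions at all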
# [6] = 75Q-TubH aggregate inhibition, S. cerevisiae, yeast (AID 1616); conditions: S. cerevisiae 75Q-TubH polyglutamine aggregation suppression; stronger effect = higher value
# [7] = compounds altering circadian rhythm period length – cell-based, LOPAC library, luminescence reporter (AID 2774; call rule not given here;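 further: values are relative to mean of DMSO wells on each plate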); conditions: circadian reporter cells, at 7 µM, actives lie on both sides
# [8] = tested on: Hepatitis C virus NS3 helicase; test: blockers of NS3h binding to ssDNA – biochemical, fluorescence polarization, LOPAC1280 library, primary screen (AID 687035; in the data active means inhibition above about 37%); conditions: Purified HCV NS3 helicase, Cy5-dT15 ssDNA binding fluorescence polarization; stronger effect = higher value; concentration not given here
# [9] = compounds altering Cy5-DNA-NS3h complex signal – biochemical, LOPAC1280, artefact control for HCV NS3 helicase inhibitor project (AID 687037; call rule not given here); conditions: Cy5-DNA-NS3h complex fluorescence interference counterscreen
# [10] = tested on: Aerobactin synthetase IucA (Klebsiella pneumoniae, hypervirulent); test: biochemical IucA inhibition screen of LOPAC library by absorbance (AID 1346212; call rule not given here;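 further: 100% = no compound wells and 0% = no enzyme wells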); conditions: IucA enzyme assay, absorbance (OD) readout; stronger effect = lower value;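 tested at 8 µM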
# [11] = blockers of cellular phospholipid synthesis – cell-based, LOPAC library, screen 4, primary screen (AID 1347384; call rule not given here); conditions: animal cells, phospholipid biosynthesis inhibition screen; at 10 µM
# [12] = compounds altering viability of human ES cells (AID 493140; call rule not given here;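 further: cells exposed to compounds for four days before counting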); conditions: human embryonic stem cell survival screen; stronger effect = higher value
# [13] = growth inhibition, single agents and combos, ICB984, cell-based, cisplatin or BGB combos, synergistic combos for chromothripsis tumors (AID 1671451; call rule not given here;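 further: cells exposed for 96 hours before readout; 0% = vehicle DMSO and 100% = killing by high DMSO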); conditions: ICB984 medulloblastoma cells, drug combinations, stronger effect = higher value
# [14] = drug combination growth inhibition, ovarian cancer – cell-based, oncology-focused library, rucaparib conditional, profiling panel (AID 1508598); conditions: patient-derived ovarian cancer cells, CellTiter-Glo viability, 144 h, stronger effect = lower value
# [15] = measured here: 5 uM single agent, at 5 µM
smiles,measurement,setting,value
COc1cccc([C@@]2(O)CCCC[C@@H]2CN(C)C)c1,mean signal,[1],274 (inactive)
same,log fold change Tl+ flux,F380Y,-0.0178 (inactive)
same,log fold change Tl+ flux,F380Y/beta2Delta,-0.0331 (inactive)
same,log fold change Tl+ flux,R275C,-0.0685 (inactive)
same,log fold change Tl+ flux,R275C/beta1,-0.0302 (inactive)
same,log fold change Tl+ flux,R275C/beta2Delta,0.00141 (inactive)
CN1C(=O)COc2c(C(=O)NC3CN4CCC3CC4)cc(Cl)cc21 (stereo unspecified),mean signal,[1],219 (inactive)
same,log fold change Tl+ flux,F380Y,0.054 (inactive)
same,log fold change Tl+ flux,F380Y/beta2Delta,0.0242 (inactive)
same,log fold change Tl+ flux,R275C,-0.0315 (inactive)
same,log fold change Tl+ flux,R275C/beta1,0.0279 (inactive)
same,log fold change Tl+ flux,R275C/beta2Delta,-0.00752 (inactive)
Nc1ccncc1,inhibition,[2],-15.5%
same,rescue above control,[3],26.7
same,glutamate uptake change,[4],-9.57%
same,inclusion score,[5],2
same,aggregation suppression score,[6],1.23
same,period change,[7],0.07 h (inactive)
same,inhibition,[8],-4% (inactive)
same,fluorescence ratio (interference),[9],0.9 (inactive)
same,remaining activity,[10],103% (inactive)
same,outcome,[11],inactive
NN=C(N)N,period change,[7],-0.015 hour (inactive) and -0.1 hour (inactive)
same,inhibition,[8],-1% (inactive) and -5% (inactive)
same,fluorescence ratio (interference),[9],1 (inactive) and 0.9 (inactive)
same,remaining activity,[10],111% (inactive) and 119% (inactive)
same,outcome,[11],inactive
O=P1(NCCCl)OCCCN1CCCl (stereo unspecified),survival,[12],3.83 (inactive)
same,inhibition,"[13]; BGB IC20 combo, at 0.005 µM",-4.87% and -19.5%
same,inhibition,"[13]; BGB IC40 combo, at 0.005 µM",-32.7% and -24.5%
same,inhibition,"[13]; BGB IC40 combo, at 0.05 µM",-25.4% and -42.1%
same,inhibition,[13]; at 0.5 µM,-22% (inactive) and -43% (inactive)
same,inhibition,"[13]; cisplatin combo, at 0.05 µM",-25.4% and -47.2%
same,inhibition,"[13]; cisplatin combo, at 0.5 µM",-28.2% and -28.3%
same,inhibition,"[13]; cisplatin combo, at 5 µM",-18% and -28.2%
same,inhibition,[13]; [15],-4.46% and 4.1%
Oc1cc(Cl)ccc1Oc1ccc(Cl)cc1Cl,mean signal,[1],192 (inactive)
same,log fold change Tl+ flux,F380Y,-0.452 (active)
same,log fold change Tl+ flux,F380Y/beta2Delta,-0.343 (active)
same,log fold change Tl+ flux,R275C,-0.105 (active)
same,log fold change Tl+ flux,R275C/beta1,-0.254 (active)
same,log fold change Tl+ flux,R275C/beta2Delta,-0.148 (active)
CC1(C)C(C=C(Cl)Cl)C1C(=O)OC(C#N)c1cccc(Oc2ccccc2)c1 (stereo unspecified),survival,[12],64.8 (inactive)
Oc1cccc2cccnc12,inhibition,[2],-67%
same,rescue above control,[3],8.29
same,glutamate uptake change,[4],53.7%
same,aggregation suppression score,[6],0.00802
CCCC(C)C1(CC)C(=O)N=C(S)NC1=O (stereo unspecified),inhibition,[2],15.2%
same,rescue above control,[3],-8.64
same,glutamate uptake change,[4],15.5%
same,inclusion score,[5],2
same,aggregation suppression score,[6],0.929
Cn1c(CCCC(=O)O)nc2cc(N(CCCl)CCCl)ccc21,inhibition,[8],-4% (inactive)
same,fluorescence ratio (interference),[9],1 (inactive)
same,outcome,[11],inactive
same,viability,"[14]; at 0.000305 µM, OCI-C5x cells, with rucaparib 10 µM, 100% = cells with rucaparib alone",103% (inactive)
same,viability,"[14]; at 0.000305 µM, OCI-C5x cells, without rucaparib",107% (inactive)
same,viability,"[14]; at 0.000305 µM, OCI-P5x cells, with rucaparib 20 µM, 100% = cells with rucaparib alone",107% (inactive)
same,viability,"[14]; at 0.000305 µM, OCI-P5x cells, without rucaparib",101% (inactive)
same,viability,"[14]; at 0.00122 µM, OCI-C5x cells, with rucaparib 10 µM, 100% = cells with rucaparib alone",97.3% (active)
same,viability,"[14]; at 0.00122 µM, OCI-C5x cells, without rucaparib",99.1% (active)
same,viability,"[14]; at 0.00122 µM, OCI-P5x cells, with rucaparib 20 µM, 100% = cells with rucaparib alone",99.9% (active)
same,viability,"[14]; at 0.00122 µM, OCI-P5x cells, without rucaparib",102% (inactive)
same,viability,"[14]; at 0.00488 µM, OCI-C5x cells, with rucaparib 10 µM, 100% = cells with rucaparib alone",104% (inactive)
same,viability,"[14]; at 0.00488 µM, OCI-C5x cells, without rucaparib",104% (inactive)
same,viability,"[14]; at 0.00488 µM, OCI-P5x cells, with rucaparib 20 µM, 100% = cells with rucaparib alone",103% (inactive)
same,viability,"[14]; at 0.00488 µM, OCI-P5x cells, without rucaparib",109% (inactive)
same,viability,"[14]; at 0.0195 µM, OCI-C5x cells, with rucaparib 10 µM, 100% = cells with rucaparib alone",105% (inactive)
same,viability,"[14]; at 0.0195 µM, OCI-C5x cells, without rucaparib",99.7% (active)
same,viability,"[14]; at 0.0195 µM, OCI-P5x cells, with rucaparib 20 µM, 100% = cells with rucaparib alone",93.4% (active)
same,viability,"[14]; at 0.0195 µM, OCI-P5x cells, without rucaparib",100% (inactive)
same,viability,"[14]; at 0.0781 µM, OCI-C5x cells, with rucaparib 10 µM, 100% = cells with rucaparib alone",109% (inactive)
same,viability,"[14]; at 0.0781 µM, OCI-C5x cells, without rucaparib",97.6% (active)
same,viability,"[14]; at 0.0781 µM, OCI-P5x cells, with rucaparib 20 µM, 100% = cells with rucaparib alone",92.7% (active)
same,viability,"[14]; at 0.0781 µM, OCI-P5x cells, without rucaparib",96.4% (active)
same,viability,"[14]; at 0.313 µM, OCI-C5x cells, with rucaparib 10 µM, 100% = cells with rucaparib alone",104% (inactive)
same,viability,"[14]; at 0.313 µM, OCI-C5x cells, without rucaparib",101% (inactive)
same,viability,"[14]; at 0.313 µM, OCI-P5x cells, with rucaparib 20 µM, 100% = cells with rucaparib alone",95% (active)
same,viability,"[14]; at 0.313 µM, OCI-P5x cells, without rucaparib",74.7% (active)
same,viability,"[14]; at 1.25 µM, OCI-C5x cells, with rucaparib 10 µM, 100% = cells with rucaparib alone",124% (inactive)
same,viability,"[14]; at 1.25 µM, OCI-C5x cells, without rucaparib",97.4% (active)
same,viability,"[14]; at 1.25 µM, OCI-P5x cells, with rucaparib 20 µM, 100% = cells with rucaparib alone",92.4% (active)
same,viability,"[14]; at 1.25 µM, OCI-P5x cells, without rucaparib",79.4% (active)
same,viability,"[14]; at 5 µM, OCI-C5x cells, with rucaparib 10 µM, 100% = cells with rucaparib alone",106% (inactive)
same,viability,"[14]; at 5 µM, OCI-C5x cells, without rucaparib",93% (active)
same,viability,"[14]; at 5 µM, OCI-P5x cells, with rucaparib 20 µM, 100% = cells with rucaparib alone",80.1% (active)
same,viability,"[14]; at 5 µM, OCI-P5x cells, without rucaparib",84.8% (active)
same,inhibition,"[13]; BGB IC20 combo, at 0.005 µM",6.09%
same,inhibition,"[13]; BGB IC40 combo, at 0.005 µM",-55.7%
same,inhibition,"[13]; BGB IC40 combo, at 0.05 µM",-19.6%
same,inhibition,[13]; at 0.5 µM,-15.5% (inactive)
same,inhibition,"[13]; cisplatin combo, at 0.05 µM",-19.6%
same,inhibition,"[13]; cisplatin combo, at 0.5 µM",-24.4%
same,inhibition,"[13]; cisplatin combo, at 5 µM",-46.7%
same,inhibition,[13]; [15],-9.28%
N#CC(C#N)=Cc1ccc(O)c(O)c1,period change,[7],-0.18 h (inactive)
same,survival,[12],57.1 (inactive)
same,inhibition,[8],0% (inactive)
same,fluorescence ratio (interference),[9],1 (inactive)
same,remaining activity,[10],120% (inactive)
same,outcome,[11],inactive
